Assay outcomes as filed in PubChem.
STK33 inh: human STK33 kinase inhibition. Q9BYT3. ADP-Glo luminescence, MBP substrate. inhibition, % at 12.5 µM. actives 0.44% (n = 27,000). AID 2322; in the data active = inhibition above about 20%
ID4 binder: ID4 (human) binding. P47928. small molecule microarray, Flag-ID4 binding, fluorescence F/B. calls only. actives 1.2% (n = 31,000); call rule not given here;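 note: a binder raises fluorescence above local background on the spot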
Target sequence (P47928 whole entry, looked up): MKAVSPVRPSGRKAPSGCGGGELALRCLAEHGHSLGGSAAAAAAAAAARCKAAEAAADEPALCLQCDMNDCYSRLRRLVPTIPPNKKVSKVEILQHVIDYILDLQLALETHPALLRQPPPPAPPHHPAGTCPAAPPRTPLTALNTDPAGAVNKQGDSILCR
Of the large screens only hits and unclear results are named; the others gave an inactive call. Rows were chosen to be rich in hits. Some 1.1% of all compounds tested hit in one or more screens of this group.

COc1cc(/C=C/C(=O)CC(=O)/C=C/c2ccc(O)c(OC)c2)ccc1O	STK33 inh 117
COc1ccc(C(=O)NCc2n[nH]c(=S)n2C)cc1OC	none
C[C@@H]1CN([C@H](C)CO)C(=O)c2cc(C#CC3CC3)cnc2O[C@H]1CN(C)Cc1ccccc1C(=O)O	none (no result: STK33 inh)
COc1cccc(-c2cnc3c(c2)C(=O)N([C@@H](C)CO)C[C@@H](C)[C@@H](CN(C)Cc2cccnc2)O3)c1	none (no result: STK33 inh)
CC(C)NC(=O)Nc1cccc2c1O[C@@H](CN(C)Cc1ccc(C(F)(F)F)cc1)[C@H](C)CN([C@H](C)CO)C2=O	none (no result: STK33 inh)
COc1ccc([N+](=O)[O-])cc1NC(=O)C(C)Oc1ccccc1C (configuration not stated)	none
CN(C)c1ccc2c(c1)[C@@H]1C[C@@H](CC(=O)N3CCOCC3)O[C@@H](CO)[C@@H]1O2	none (no result: STK33 inh)
Cc1ccc2nc(SCC(=O)NCc3ccccc3)[nH]c2c1	none
COc1ccc(NC(=O)CN2CCN(S(=O)(=O)c3ccccc3)CC2)cc1	none
O=S(=O)(N[C@@H]1CCCN(Cc2ccc(OCCO)cc2)C1)c1ccc(Cl)cc1	ID4 binder active
COc1ccccc1N(CC(=O)Nc1ccccc1Cl)S(C)(=O)=O	none
C[C@@H]1CN([C@H](C)CO)C(=O)Cc2cc(NC(=O)Nc3cccc4ccccc34)ccc2O[C@@H]1CN(C)C(=O)Nc1cccc2ccccc12	none (no result: STK33 inh)
O=C(C[C@H]1C=C[C@H](NC(=O)c2ccc(F)cc2)[C@H](CO)O1)NCCc1ccccc1	none (no result: STK33 inh)
C[C@H](CO)N1C[C@H](C)[C@@H](CN(C)C(=O)Nc2ccc(C(F)(F)F)cc2)Oc2c(NS(C)(=O)=O)cccc2C1=O	none (no result: STK33 inh)
NS(=O)(=O)c1ccc(NC(=O)CN2CCN(Cc3ccccc3)CC2)cc1	ID4 binder active
C[C@H]1CCCCO[C@H](CN(C)C(=O)Nc2ccccc2)[C@@H](C)CN([C@@H](C)CO)C(=O)c2cc(NS(C)(=O)=O)ccc2O1	none (no result: STK33 inh)
C[C@@H]1CCCCO[C@@H](CN(C)S(=O)(=O)c2cn(C)cn2)[C@@H](C)CN([C@@H](C)CO)C(=O)c2cc(NC(=O)CCCN(C)C)ccc2O1	none (no result: STK33 inh)
CC(C)c1ccc(S(=O)(=O)Nc2ccc(O)c(Sc3ncn[nH]3)c2)cc1	none
COC(=O)c1c2oc(c1C(=O)OC)C(=O)N[C@H](Cc1ccccc1)Cn1cc(nn1)CNC(=O)[C@H](Cc1ccccc1)NC(=O)N[C@@H](CO)CC2	ID4 binder active (no result: STK33 inh)
O=C(C1=C[C@@H](c2ccc3c(c2)Cc2ccccc2-3)C[C@@H](OCCCCO)O1)N1CCN(Cc2ccc3c(c2)OCO3)CC1	none
COc1cc(SC)ccc1C(=O)NCCc1c[nH]c2ccccc12	none
Cc1ccc(N(C(C)C(=O)Nc2c(C)cccc2C)S(C)(=O)=O)cc1 (configuration not stated)	none
c1ccc2[nH]c(SCCCN3CCCCC3)nc2c1	ID4 binder active (no result: STK33 inh)
O=S(=O)(NCCNC/C=C/c1ccc(Br)cc1)c1cccc2cnccc12	STK33 inh 79 (no result: ID4 binder)
C[C@@H]1CN([C@H](C)CO)C(=O)c2cc(NC(=O)CCCN(C)C)ccc2O[C@@H]1CN(C)C(=O)Nc1cccc2ccccc12	none (no result: STK33 inh)
C[C@@H]1CN([C@H](C)CO)C(=O)c2cc(NS(C)(=O)=O)ccc2O[C@H]1CN(C)Cc1ccccc1	none (no result: STK33 inh)
CC(C)NCc1ccccc1OCC(N)=O	none
CC(NS(=O)(=O)c1ccccc1)C(=O)Nc1ccc(Oc2ccccc2)cc1 (configuration not stated)	none
CN1CCN(C(=O)C2=C[C@@H](c3ccc4c(c3)OCO4)C[C@@H](OCCCCO)O2)CC1	ID4 binder active (no result: STK33 inh)
OC1CCN(Cc2ccccc2)CC1	none (no result: ID4 binder)
COC(=O)c1cn(CCCNC(=O)[C@H](Cc2ccccc2)NS(=O)(=O)c2ccc(C)cc2)nn1	ID4 binder active (no result: STK33 inh)
C[C@H](CO)N1C[C@H](C)[C@@H](CN(C)C(=O)Nc2ccc3c(c2)OCO3)Oc2ccc(NC(=O)Cc3ccccc3)cc2CC1=O	ID4 binder active (no result: STK33 inh)
Cc1ccc(NC(=O)CSc2nnnn2-c2ccc(Cl)c(C(=O)O)c2)cc1C	ID4 binder active
C[C@H](CO)N1C[C@H](C)[C@H](CN(C)S(C)(=O)=O)Oc2ncc(-c3ccc(F)cc3)cc2C1=O	none (no result: ID4 binder)
C[C@H]1CN([C@@H](C)CO)S(=O)(=O)c2ccc(-c3cncnc3)cc2O[C@@H]1CN(C)Cc1ccccc1	none (no result: STK33 inh)
O=C(NCc1cccnc1)c1cc(-c2ccccc2)on1	none
C[C@H]1CN([C@@H](C)CO)C(=O)c2cc(C3=CCCCC3)cnc2O[C@@H]1CN(C)Cc1ccccc1	none (no result: STK33 inh)
COc1ccc(CN(C)C[C@H]2Oc3ccc(NC(=O)Cc4cn(C)c5ccccc45)cc3CC(=O)N([C@@H](C)CO)C[C@H]2C)cc1	none (no result: STK33 inh)
Cc1nn(CC(=O)Nc2ccc(F)cc2)c(C)c1[N+](=O)[O-]	none
CCn1c2ccccc2c2nnc(SCC(N)=O)nc21	none
Cc1cc(=O)oc2cc(NC(=S)NCc3cccnc3)ccc12	ID4 binder active
C[C@H]1CN([C@@H](C)CO)C(=O)Cc2cc(NC(=O)Cc3ccccc3)ccc2O[C@@H]1CN(C)C(=O)Nc1ccc2c(c1)OCO2	none
Cc1noc(C)c1NC(=O)Nc1ccc2c(c1)CC(=O)N([C@H](C)CO)C[C@@H](C)[C@@H](CN(C)C(=O)Nc1ccc3c(c1)OCO3)O2	none (no result: ID4 binder)
COc1cccc(-c2cnc3c(c2)C(=O)N([C@H](C)CO)C[C@@H](C)[C@H](CN(C)Cc2cccnc2)O3)c1	ID4 binder active (no result: STK33 inh)
COC(=O)CCCCCCC(=O)Nc1ccc(NC(=O)CCCC[P+](c2ccccc2)(c2ccccc2)c2ccccc2)cc1	ID4 binder active (no result: STK33 inh)
C[C@@H]1CN([C@@H](C)CO)C(=O)c2cc(-c3cccc(C#N)c3)cnc2O[C@H]1CN(C)C	none (no result: STK33 inh)
Cc1cc(OC(C)c2nc(-c3nonc3N)no2)ccc1Cl (configuration not stated)	none (no result: STK33 inh)
NC(=O)CSc1nc2c(c(=O)n1Cc1ccccc1)C1(CCCCC1)Cc1ccccc1-2	none
C/C(=C\Cc1c(O)ccc2cc(O)c(=O)oc12)COC1OC(CO)C(O)C(O)C1O (configuration not stated)	none
C[C@H]1CN([C@@H](C)CO)C(=O)c2cc(NS(C)(=O)=O)ccc2O[C@H]1CN(C)C(=O)Nc1ccccc1	none (no result: ID4 binder)
O=C(O)c1cc(O)c2c(c1)C(=O)c1cc(O)cc(O)c1C2=O	none (no result: ID4 binder)
COc1ccc(NC(=O)C2CCC(=O)N2S(=O)(=O)c2ccc(C)cc2)c(OC)c1 (configuration not stated)	none
O=C1c2ccccc2C(=O)N1C[C@@H]1CCCN(Cc2ccc(OCCO)cc2)C1	ID4 binder active (no result: STK33 inh)
Cc1nn2c(CN(C(=O)c3cccs3)c3ccccc3)nnc2c2ccccc12	none
COc1ccc(-c2cnc3c(c2)C(=O)N([C@H](C)CO)C[C@H](C)[C@H](CN(C)Cc2ccccn2)O3)cc1	none (no result: STK33 inh)
Cc1ccnc(NC(c2ccccn2)c2ccc3ccc(C)nc3c2O)c1 (configuration not stated)	none
COc1cc(N)c(Cl)cc1C(=O)NC1CCN(Cc2ccccc2)CC1	none (no result: ID4 binder)
CC(C)NC(=O)Nc1cccc2c1O[C@H](CN(C)Cc1ccc(C(F)(F)F)cc1)[C@H](C)CN([C@@H](C)CO)C2=O	none (no result: STK33 inh)
C[C@H](CO)N1C[C@H](C)[C@H](CN(C)C(=O)Nc2ccccc2)OCc2cnnn2CCCC1=O	none (no result: ID4 binder)
C[C@@H]1CN([C@@H](C)CO)C(=O)c2cc(NC(=O)CCCN(C)C)ccc2O[C@H]1CN(C)C(=O)Nc1cccc2ccccc12	ID4 binder active (no result: STK33 inh)
COC(=O)c1c2oc(c1C(=O)OC)C(=O)N(C)Cc1cn(nn1)C[C@H](Cc1ccccc1)NC(=O)N[C@H](CO)CC2	ID4 binder active (no result: STK33 inh)
N=C(N)SCc1nc(N)nc(N2CCCCC2)n1	none (no result: STK33 inh)
C[C@@H]1CN([C@H](C)CO)C(=O)c2cc(NC(=O)Nc3ccc4c(c3)OCO4)ccc2O[C@@H]1CN(C)C(=O)Nc1ccc2c(c1)OCO2	none (no result: STK33 inh)
Cc1noc(C)c1NC(=O)Nc1cccc2c1O[C@@H](CN(C)Cc1ccccc1)[C@H](C)CN([C@@H](C)CO)C2=O	none (no result: STK33 inh)
CCn1nccc1C(=O)Nc1nc2ccccc2n1CCN1CCCCC1	none
Cc1cccc(C(=O)NCc2n[nH]c(=S)n2-c2ccccc2)c1	ID4 binder active
